# Experimental data reported in the supplement of paper PMC3342239.
# Structures can show the parent of a compound that is named as a salt.
# System: Saccharomyces cerevisiae
# Assay: fraction of cells in G1 phase (DNA content, flow cytometry); higher = more cells with unreplicated DNA (G1 delay)
# Details: temperature: 30 C; YPD; JTY2953 pdr5 snq2 (sensitized); drug added to: cultures diluted from stationary phase; 6-7 h
# Procedure, shortened: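 S. cerevisiae in YPD at 30°C was dosed with library drugs, using a final 20 µg/ml for sensitized JTY2953 diluted 1∶200 from overnight and fixed at 6–7 h, or dosing dividing JTY2953 (fixed at 6 h) and BY4741 (fixed at 4.33 h). Ethanol-fixed, SYTOX Green-stained cells were read by flow cytometry (10,000 events). The G1 fraction is taken as the Dean-Jett-Fox G1 peak area divided by the G1 and G2/M areas combined.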
row,SMILES,fraction of cells in G1 phase
1,CC1=C(/C=C/C(C)=C/C=C/C(C)=C/C(=O)O)C(C)(C)CCC1 [Retinoic acid] (66.5679 µM),0.524
2,NC12CC3CC(CC(C3)C1)C2 [Amantadine HCl] (106.553 µM),0.505
3,C=C1/C(=C\C=C2/CCC[C@]3(C)[C@@H]([C@H](C)CCCC(C)(C)O)CC[C@@H]23)C[C@@H](O)C[C@@H]1O [Calcitriol] (48.0019 µM),0.565
4,O=c1[nH]c(=O)n([C@H]2C[C@H](O)[C@@H](CO)O2)cc1F [Floxuridine] (81.2358 µM),0.514
5,CC(=O)OCC(CCn1cnc2cnc(N)nc21)COC(C)=O [Famciclovir] (62.2396 µM),0.505
6,O=C(C1CCCCC1)N1CC(=O)N2CCc3ccccc3C2C1 (configuration not stated) [Praziquantel] (64.0173 µM),0.441
7,CCS(=O)(=O)CCn1c([N+](=O)[O-])cnc1C [Tinidazole] (80.8818 µM),0.443
8,N.N.O=C([O-])C[O-].[Pt+2] [Nedaplatin] (65.9657 µM),0.545
9,COC(=O)c1ccc(=O)c2nc3c(=CO)c(O)cc(=O)c3[nH]c12 [Lomofungin] (63.6422 µM),0.495
10,CC(C)C[C@H](NC(=O)[C@H](Cc1ccccc1)NC(=O)c1cnccn1)B(O)O [Bortezomib] (52.0499 µM),0.4
11,CC(C)n1c(/C=C/[C@@H](O)C[C@@H](O)CC(=O)O)c(-c2ccc(F)cc2)c2ccccc21 [Fluvastatin Na] (48.6053 µM),0.464
12,CC[C@@]1(O)C(=O)OCc2c1cc1n(c2=O)Cc2cc3c(CN(C)C)c(O)ccc3nc2-1 [Topotecan] (47.4544 µM),0.481
13,CC1=C(/C=C/C(C)=C/C=C/C(C)=C/C=C/C=C(C)/C=C/C=C(C)/C=C/C2=C(C)C(=O)CCC2(C)C)C(C)(C)CCC1=O [Canthaxanthin] (35.4071 µM),0.527
14,CN(C)CCCOc1nn(Cc2ccccc2)c2ccccc12 [Benzydamine] (64.6382 µM),0.48
15,CCCSc1ccc2[nH]c(NC(=O)OC)nc2c1 [Albendazole] (75.3761 µM),0.475
16,CC(C)NCC(O)COc1ccc(CCOCC2CC2)cc1 (configuration not stated) [Betaxolol HCl] (65.054 µM),0.525
17,Cc1cnc(C(=O)O)c[n+]1[O-] [Acipimox] (129.764 µM),0.493
18,COc1cc(NS(=O)(=O)c2ccc(N)cc2)nc(OC)n1 [Sulfadimethoxine] (64.4467 µM),0.48
19,CC(=O)Oc1ccc(C(c2ccc(OC(C)=O)cc2)c2ccccn2)cc1 [Bisacodyl] (55.3402 µM),0.499

row,SMILES,fraction of cells in G1 phase
1,CC(C)(O/N=C(\C(=O)N[C@@H]1C(=O)N2C(C(=O)[O-])=C(C[n+]3ccccc3)CS[C@H]12)c1csc(N)n1)C(=O)O [Ceftazidime] (36.5909 µM),0.486
2,CC[C@]1(O)C[C@@H]2CN(CCc3c([nH]c4ccccc34)[C@@](C(=O)OC)(c3cc4c(cc3OC)N(C)[C@H]3[C@@](O)(C(=O)OC)[C@H](OC(C)=O)[C@]5(CC)C=CCN6CC[C@]43[C@@H]65)C2)C1 [Vinblastine sulfate] (21.9998 µM),0.495
3,Cc1nccn1CC1CCc2c(c3ccccc3n2C)C1=O (configuration not stated) [Ondansetron] (68.1729 µM),0.463
4,CCCCN1C[C@H](O)[C@@H](O)[C@H](O)[C@H]1CO [Miglustat] (91.2063 µM),0.456
5,O=C(NCCNCC(O)COc1ccc(O)cc1)N1CCOCC1 (configuration not stated) [Xamoterol hemifumarate] (58.9284 µM),0.518
6,CCCCC[C@H](O)/C=C/[C@H]1[C@H](O)CC(=O)[C@@H]1CCCCCCC(=O)O [Alprostadil] (56.4189 µM),0.447
7,CN(C)CC/C=C1/c2ccccc2COc2ccc(CC(=O)O)cc21 [Olopatadine] (59.2729 µM),0.431
8,CN(C)CCOC(c1ccccc1)c1ccccc1 [Diphenhydramine HCl] (78.3199 µM),0.446
9,CN(C)CCCSc1ccccc1NC(=O)/C=C/c1ccccc1 [Cinanserin] (58.7387 µM),0.456
10,C=C1C[C@H]2[C@@H]3C=C(C)C4=CC(=O)CC[C@]4(C)[C@H]3CC[C@]2(C)[C@@]1(OC(C)=O)C(C)=O [Melengestrol acetate] (50.4374 µM),0.569
11,COCc1c(C(C)C)nc(C(C)C)c(/C=C/[C@@H](O)C[C@@H](O)CC(=O)O)c1-c1ccc(F)cc1 [Cerivastatin] (43.5196 µM),0.448
12,CNCCCC12CCC(c3ccccc31)c1ccccc12 [Maprotiline HCl] (72.0947 µM),0.475
13,CCCCCOC(=O)Nc1nc(=O)n([C@@H]2O[C@H](C)[C@@H](O)[C@H]2O)cc1F [Capecitabine] (55.6483 µM),0.442
14,C[C@@H](O[C@H]1OCCN(Cc2n[nH]c(=O)[nH]2)[C@H]1c1ccc(F)cc1)c1cc(C(F)(F)F)cc(C(F)(F)F)c1 [Aprepitant] (37.4225 µM),0.493
15,CN[C@@H]1[C@H](O)[C@H](NC)[C@H]2O[C@@]3(O)C(=O)C[C@@H](C)O[C@H]3O[C@@H]2[C@H]1O [Spectinomycin] (60.1763 µM),0.485
16,C[C@]12CCC(=O)C=C1CC[C@@H]1[C@@H]2[C@@H](O)C[C@@]2(C)[C@H]1CC[C@]2(O)C(=O)CO [Hydrocortisone] (55.1769 µM),0.483
17,CC(=O)S[C@@H]1CC2=CC(=O)CC[C@]2(C)[C@H]2CC[C@@]3(C)[C@@H](CC[C@@]34CCC(=O)O4)[C@H]12 [Spironolactone] (48.0095 µM),0.531
18,COc1ccc(C[C@H](N)C(=O)N[C@H]2[C@@H](O)[C@H](n3cnc4c(N(C)C)ncnc43)O[C@@H]2CO)cc1 [Puromycin 2HCl] (36.7377 µM),0.5
